Most compounds without a hit are left out; they make up all but 11% or so of the library.
G9a inh = inhibitors of human histone lysine methyltransferase G9a. G9a H3K9 monomethylation, AlphaScreen, 2 h. Potency, µM (top dose mostly 102 µM), for the others: top-dose activity, negative = inhibition, usual class: inhibitors. 350,000 tested, 8.8% active. AID 504332; further: on the % scale 0 is the no-effect control and ±100 the full control effect; nearly all actives have a fitted effect of over 75% in size
Target sequence (Q96KQ7 913-1193 limits assumed): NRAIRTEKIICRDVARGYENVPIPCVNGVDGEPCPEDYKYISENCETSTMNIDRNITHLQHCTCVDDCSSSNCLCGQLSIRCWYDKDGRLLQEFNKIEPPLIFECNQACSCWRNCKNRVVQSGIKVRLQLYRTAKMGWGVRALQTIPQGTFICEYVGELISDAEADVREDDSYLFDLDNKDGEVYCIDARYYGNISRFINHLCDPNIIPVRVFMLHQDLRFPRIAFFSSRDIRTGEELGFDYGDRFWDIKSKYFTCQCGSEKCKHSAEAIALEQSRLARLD
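G9a (20 nM) was preincubated 15 min with compound, then reacted 2 h at room temperature with 500 nM biotin-H3K9 peptide and 20 µM SAM. Monomethyl-H3K9 detected by AlphaScreen using anti-H3K9me1 antibody.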
JMJD2A Tudor = inhibitors of human JMJD2A Tudor domain; O75164; AlphaScreen JMJD2A-Tudor / H3K4me3 peptide binding; Potency, µM (titrated, usually from 114 µM), without a hit: at the top dose activity change, negative = inhibition, usual class: inhibitors; 390,000 tested, 4.4% active; further: on the % scale 0 is the no-effect control and ±100 the full control effect; nearly all actives have a fitted effect of over 50% in size
PLK1 PBD inh = blocks phosphopeptide binding to human PLK1 polo-box domain | Plk1 PBD binding of FITC phosphopeptide, fluorescence polarization | 360,000 tested, 2.8% active | Potency, µM, inactives show max response, negative = inhibition, hits mostly inhibitors; further: series mostly up to about 57 µM; on the % scale 0 is the no-effect control and ±100 the full control effect; nearly all actives have a fitted effect of over 65% in size
BAZ2B block = inhibitors of human BAZ2B bromodomain. 360,000 tested, 4.4% active. Q9UIF8. AlphaScreen BAZ2B-H3K14Ac peptide displacement. Potency, µM (titrated, usually from 114 µM), for the others: at the highest dose activity change, negative = inhibition, most hits filed as inhibitors; further: on the % scale 0 is the no-effect control and ±100 the full control effect; nearly all actives have a fitted effect of over 60% in size
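In this displacement format the biotinylated H3(5-23) peptide acetylated at Lys14 serves as ligand at 50 nM, with BAZ2B at 50 nM in PBS pH 7.4 containing 0.01% Tween-20. Donor and acceptor beads are 10 ug/mL final.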
VDR inhibitor = blocks the human vitamin D receptor; P11473; VDR-SRC2-3 peptide fluorescence polarization, 2 h; Potency, µM, for inactives: max response, negative = inhibition, actives largely listed as inhibitors; 400,000 tested, 0.93% active; further: on the % scale 0 is the no-effect control and ±100 the full control effect
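The screen uses fluorescence polarization to detect compounds that interfere with recruitment of the SRC2-3 coactivator peptide to VDR; plates are read after 2 h at room temperature.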
HP1b binding inh = inhibitors of HP1-beta chromodomain binding to methylated histone tails; P83916; AlphaScreen HP1-beta / biotin-H3K9me3 peptide binding; Potency, µM (titrated, usually from 114 µM), without a hit: top-dose activity change, negative = inhibition, hits mostly inhibitors; 390,000 tested, 0.56% active; further: nearly all actives have a fitted effect of over 70% in size
Target sequence (P83916 whole entry, looked up): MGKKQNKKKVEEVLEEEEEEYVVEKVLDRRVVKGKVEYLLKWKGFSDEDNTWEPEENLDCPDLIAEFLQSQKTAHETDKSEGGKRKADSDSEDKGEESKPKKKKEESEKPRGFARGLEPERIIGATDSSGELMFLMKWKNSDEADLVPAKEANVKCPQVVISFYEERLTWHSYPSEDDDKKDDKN
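Compound inhibition of the preformed complex between 50 nM HP1-beta and 50 nM biotinylated H3K9me3 peptide was read by AlphaScreen. Buffer was PBS pH 7.4 with 0.01% Tween-20. Incubations ran 30 min at room temperature, with 10 ug/mL donor/acceptor beads.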
* hit, by the source's call; [ ] = remark or other dose. The call rests on the fitted dose curve; in most records, active means well fitted curve in the direction sought with a large enough effect; inconclusive means small, poorly fitted or top-dose-only effect, or another doubt; inactive means no such curve, though single readings can be large; an effect the other way counts as inactive or inconclusive. Potency means the concentration at half of the fitted maximal effect.

Screening NC(CCCCCP(=O)(c1ccccc1)c1ccccc1)C(=O)O (stereo not drawn) returned G9a inh inconclusive, JMJD2A Tudor 10µM*, PLK1 PBD inh -14%, BAZ2B block -18%, VDR inhibitor -7% and HP1b binding inh -1%.
`O=c1c2c(-c3cccs3)csc2[nH]c(=S)n1-c1ccccc1` gave G9a inh 40µM*, JMJD2A Tudor -4%[57.1 µM], PLK1 PBD inh 21µM*, BAZ2B block -32%, VDR inhibitor 13% and HP1b binding inh -2%.
For O=C(c1ccc(S(=O)(=O)N2CCCC2)cc1)N1CCN(c2cccc(Cl)c2)CC1 the results were G9a inh -14%, JMJD2A Tudor -12%, PLK1 PBD inh 0%, BAZ2B block 1%, VDR inhibitor -1% and HP1b binding inh 22%.
`CCCC(=O)N(C1CC(C)C(C#N)(C#N)C1(C#N)C#N)N(C)C` (stereo not drawn) gave G9a inh 7.1µM*, JMJD2A Tudor -33%, PLK1 PBD inh 6µM*, BAZ2B block 16%, VDR inhibitor 8.9µM* and HP1b binding inh 4%.
`CCOC(=O)C1=C(COC(=O)c2c(OC)cccc2OC)NC(=O)NC1C` (stereo not drawn) gave G9a inh 10%[59 µM], JMJD2A Tudor -8%, PLK1 PBD inh -2%, BAZ2B block 19%, VDR inhibitor -5% and HP1b binding inh 24%.
Screening Cc1cccc(C)c1NC(=S)Nc1ccc(F)cc1 returned G9a inh 0%, JMJD2A Tudor -10%, PLK1 PBD inh -2%, BAZ2B block -22%, VDR inhibitor -8% and HP1b binding inh 23%.
For O=C(NC1CC1)c1cccc(NC(=O)c2cn3ccccc3n2)c1 the results were G9a inh 10%[2.33 µM], JMJD2A Tudor 40µM*, PLK1 PBD inh -11%, BAZ2B block 4%, VDR inhibitor -10% and HP1b binding inh -5%.
Screening NNc1ncnc2c1cnn2-c1ccccc1 returned G9a inh -49%[12.7 µM], JMJD2A Tudor 50µM*, PLK1 PBD inh -5%, BAZ2B block 28µM*, VDR inhibitor 7% and HP1b binding inh 20%.
`CC(=O)N1CCN(c2ccc(NS(=O)(=O)c3ccc4c(c3)CC(=O)N4)cc2)CC1` gave JMJD2A Tudor 126µM*.
Cc1ccc(/C=N/Nc2ccc(Cl)c(C(=O)O)c2)s1 was read as G9a inh inconclusive, JMJD2A Tudor -25%, PLK1 PBD inh -19%, BAZ2B block inconclusive, VDR inhibitor -8% and HP1b binding inh 7%.
For CCOc1ccc(/C=C/C(=O)c2cccs2)cc1 the results were VDR inhibitor 22µM*.
Cc1ccccc1C(=O)N(CC(=O)Nc1sc(C)c(C)c1C(N)=O)C1CCCC1 was read as G9a inh -15%, JMJD2A Tudor -31%, PLK1 PBD inh -16%, BAZ2B block -8%, VDR inhibitor -15% and HP1b binding inh 23%.
O=C(Cn1nc(Cc2cccnc2)c2ccccc2c1=O)Nc1cccc(C(F)(F)F)c1 was read as G9a inh inconclusive, JMJD2A Tudor -25%, BAZ2B block -20%, VDR inhibitor -3% and HP1b binding inh 20%.
O=C(NC(NC(=S)Nc1ccccc1C(=O)O)C(Cl)(Cl)Cl)c1ccco1 (stereo not drawn) was read as G9a inh 10µM*, JMJD2A Tudor 79µM*, PLK1 PBD inh 21µM*, BAZ2B block -2%, VDR inhibitor inconclusive and HP1b binding inh -27%.
Screening COc1cc([N+](=O)[O-])cc(CN2CCCCC2)c1O returned G9a inh -15%[59 µM], JMJD2A Tudor -14%, PLK1 PBD inh -10%, BAZ2B block inconclusive, VDR inhibitor -1% and HP1b binding inh 5%.
